Compound activity as filed in PubChem.
DAX1 inh-1 – DAX1 (NR0B1) inhibitors, primary screen, cell-based, HEK293, Gal4-DAX1, luciferase luminescence; Nuclear receptor subfamily 0 group B member 1 (Homo sapiens), P51843; HEK293 Gal4-DAX1 luciferase reporter; inhibition, % at 6.75 µM; 0.99% of 340,000 active;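 active = inhibition above the mean over all tested compounds plus 3 SD, cut at about 4.2% in these data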;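 note: 0% = DAX1-transfected cells with DMSO and 100% = empty-vector control cells with DMSO; inhibition shows as a rise in luminescence from relieved DAX1 repression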
Target sequence (P51843 207-470 limits assumed): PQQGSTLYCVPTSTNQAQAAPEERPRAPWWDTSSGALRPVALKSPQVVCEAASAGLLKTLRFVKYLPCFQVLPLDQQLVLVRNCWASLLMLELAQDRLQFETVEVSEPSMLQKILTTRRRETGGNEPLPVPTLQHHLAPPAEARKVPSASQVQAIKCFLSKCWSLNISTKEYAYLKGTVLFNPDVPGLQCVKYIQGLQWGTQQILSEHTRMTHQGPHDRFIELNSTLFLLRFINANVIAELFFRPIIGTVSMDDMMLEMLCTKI
hgDAF-12 ag – H. glycines DAF-12 receptor agonists, primary screen, cell-based, luminescence, HEK293, GAL4 fusion, UAS-luciferase. HEK293 GAL4-hgDAF12 UAS-luciferase reporter, agonist luminescence; normalized to butyrate control. activation, % at 6.8 µM. 1.8% of 370,000 active. AID 687014, 2013;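 active = activation above a cutoff set at the mean of all screened compounds plus 3 SD, cut at about 10% in these data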;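 note: 0% = DMSO wells and 100% = sodium butyrate wells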
ssDAF12 agonist – S. stercoralis DAF-12 nuclear receptor activators, primary screen, cell-based, luminescence, HEK293, GRIP1 co-expression, lit1-tk-luc; activation, % at 6.8 µM; 1% of 370,000 active; HEK293 ssDAF-12/GRIP1 lit1-tk-luc reporter; % of 3 µM dafachronic acid response; Nuclear hormone receptor DAF-12 (Strongyloides stercoralis);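 active = activation above the mean over all tested compounds plus 3 SD, cut at about 0.9% in these data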;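 note: 0% = DMSO-only wells and 100% = 3 µM delta7-dafachronic acid wells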
hcDAF-12 act – H. contortus DAF-12 nuclear receptor activators, primary screen, cell-based, luminescence, HEK293, lit1-tk-luc reporter; HEK293 hcDAF-12 lit1-tk-luc reporter; 0% DMSO, 100% Δ7-dafachronic acid; activation, % at 6.8 µM; 1.4% of 370,000 active;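 active = activation above the mean of all tested compounds plus 3 SD, cut at about 5.5% in these data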;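 note: 100% = response to 3 µM Δ7-dafachronic acid high control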
DAX1 inh-2 – DAX1 (NR0B1) inhibitors on StAR promoter, primary screen, cell-based, luminescence, SF-1 (NR5A1), full-length DAX-1 | 1.1% of 370,000 active | HEK293T StAR-luciferase reporter, SF-1/DAX-1 repression relief | inhibition, % at 6.8 µM;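 active = inhibition above the mean over all tested compounds plus 3 SD, cut at about 3.6% in these data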;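 note: 0% = DAX-1 cells with DMSO and 100% = cells lacking DAX-1 with DMSO; higher inhibition means more luminescence from relief of DAX-1 repression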
* = called active by the depositor; / = no result given. Sampled rows, rich in hits. Any-hit rate of the full collection: about 4.1%.

SMILES | DAX1 inh-1 | hgDAF-12 ag | ssDAF12 agonist | hcDAF-12 act | DAX1 inh-2
FC(F)(F)c1cnc(COc2cc(Cl)cc(Cl)c2)c(Cl)c1 | 5.8* | 3 | -1 | 0 | 0
Cc1ccc(C(=O)OCC(=O)Nc2ccccc2)cc1NC(=O)c1ccco1 | -1 | 5 | 0 | 2 | 1
S=c1[nH]ccn1-c1c(Cl)cccc1Cl | 0 | 10 | 0 | 6.5* | 0
COc1ccc(Cl)cc1NC(=O)C1CCCO1 (configuration not stated) | 1 | 1 | -1 | -2 | 0
COc1cccc(/C=N/NC(=O)c2nnn(-c3nonc3N)c2CN(C)C2CCCCC2)c1 | 3 | -1 | -1 | -1 | 0
CCOc1ccc(-c2noc(COC)n2)cc1OC | 0 | 2 | 4.0* | 0 | 1
CC(C)(C)c1cc(CN(CCO)CCO)c(O)c(C(C)(C)C)c1 | 2 | -2 | -1 | -1 | 1
C=CCn1c(SCC(=O)C(C)(C)C)nnc1-c1ccc(Cl)cc1 | / | 2 | -1 | -2 | 0
O=C(O)c1ccc(COc2ccccc2/C=C2/NC(=O)N(c3cccc(Cl)c3)C2=O)cc1 | 0 | -1 | 0 | -3 | 0
CCOC(=O)c1ccc(N2C(=O)CC(SCC(=O)Nc3ccc(S(N)(=O)=O)cc3)C2=O)cc1 (configuration not stated) | 0 | 1 | -1 | -1 | 0
COc1cc(-n2c(=O)c3ccccc3n(CC(=O)c3ccc(Br)cc3)c2=O)cc(OC)c1OC | 5.4* | -4 | -1 | 0 | 0
CSc1cccc(NC(=O)/C=C/c2ccccc2)c1 | 1 | 10 | 0 | 1 | 1
Cc1ccc(S(=O)(=O)N2CCN(C(=O)Cn3c(=O)oc4ccccc43)CC2)cc1 | 1 | 10 | 1.0* | 4 | 2
COc1cc(-c2nnc(-c3ccccc3)o2)cc(OC)c1OC | -1 | 0 | -2 | -2 | -1
CCN(CC)CCn1c2c(c(SCC(=O)Nc3nc4ccc(C)cc4s3)nc1=O)CCC2 | 0 | 3 | -1 | -2 | 1
O=S(=O)(c1ccccc1)c1cnc(-c2cccnc2)nc1-c1ccc(Cl)c(Cl)c1 | 1 | 1 | 1.6* | 0 | 0
CCOC(=O)c1sc(NC(=O)CN2CCN(c3ccc(OC)cc3)CC2)nc1C | -1 | -2 | 1.8* | -3 | -1
CC(NC(=O)C(=O)NCCN1CCN(C(=O)c2ccc([N+](=O)[O-])cc2)CC1)c1ccccc1 (configuration not stated) | 0 | -1 | -1 | 0 | 0
CC1(C)CCc2c([nH]c3ccccc3c2=O)O1 | 5.5* | -5 | -1 | -2 | 0
COC(=O)C1CN(C2CCCC2)CCS(=O)(=O)N1Cc1cn(Cc2ccc(F)cc2)nn1 (configuration not stated) | / | 0 | -1 | -2 | 0
CCOC(=O)C1(CCCc2ccccc2)CCN(C(=O)C(C)n2cncn2)CC1 (configuration not stated) | 0 | 1 | -2 | -4 | 0
COc1ccc(C(=O)CC(=O)C(=O)NCCc2cccc(C)c2)cc1 | 2 | 1 | -1 | 6.4* | 0
Cc1ccc(C)c(OCc2cc(C(=O)N3CCN(C4CCCCC4)CC3)no2)c1 | 1 | 3 | -1 | 3 | 1
CN(C)/C=N/c1ncnc2c1cnn2-c1ccc(C(F)(F)F)cn1 | 1 | 11* | 0 | 4 | 1
COC(=O)[C@@]12CCCCC3=C1N(CCC3)C(=O)[C@H]2CC(=O)NCCc1ccccc1OC | / | 0 | 0 | -2 | 0
O=[N+]([O-])c1nn(-c2ccc(Cl)cc2)n(O)c1=NCc1ccccc1 | 5.0* | 3 | -1 | -2 | 0
COc1ccc(-c2cc(C(=O)NC3CCCC3)no2)cc1 | 3 | 12* | 0 | 6.5* | 2
CC(C)c1ccc(NC(=O)COC(=O)CC2CCCC2)cc1 | 0 | 0 | 0 | 0 | 2
CO/N=C(/C)CCS(=O)(=O)c1ccccc1 | -1 | 0 | -1 | 0 | -1
